Compound activity: PubChem BioAssay, National Center for Advancing Translational Sciences (NCATS)
Hits are enriched below; roughly 2.4% of the tested compounds scored in any of these assays.
ALOX12 inh = blocks human arachidonate 12S-lipoxygenase; purified 12hLO, xylenol orange hydroperoxide absorbance; AID 1671190; P18054; hit rate 1.1% among 580,000; Potency, µM (titrated, usually from 108 µM), inactives show at the highest dose activity change, negative = inhibition, usual class: inhibitors; active = well fitted curve in the direction sought with a large enough effect; inconclusive = small, poorly fitted or top-dose-only effect, or another doubt; inactive = no such curve, though single readings can be large; an effect the other way counts as inactive or inconclusive; note: % is set by controls: 0 for no effect and ±100 for the full control effect
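Purified human 12hLO at 150 nM in 25 mM Hepes, 0.01% Triton X-100, pH 7.0, preincubated 15 min at room temperature with compound. Reaction started with 40 uM arachidonic acid, 30 min at room temperature. Hydroperoxide measured by Fe-xylenol orange, 573/405 nm absorbance ratio.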
ClpP mod = qHTS Assay for Activators of ClpP | ATP-dependent Clp protease proteolytic subunit (Bacillus subtilis (strain 168)), P80244 | hit rate 1.9% among 340,000 | Potency, µM (top dose mostly 57.5 µM), for inactives: at the top dose activity change, negative = active | purified B. subtilis ClpP, FRET peptide cleavage, 20 min | AID 651965, 2013; active = well fitted falling curve with a large enough effect; inconclusive = small, poorly fitted or top-dose-only effect; inactive = no such curve, though single readings can be large or run the other way; note: the source files actives as falling curves though it sought activators and does not explain the sign; nearly all actives have a fitted effect of over 65% in size
Target sequence (P80244 whole entry, looked up): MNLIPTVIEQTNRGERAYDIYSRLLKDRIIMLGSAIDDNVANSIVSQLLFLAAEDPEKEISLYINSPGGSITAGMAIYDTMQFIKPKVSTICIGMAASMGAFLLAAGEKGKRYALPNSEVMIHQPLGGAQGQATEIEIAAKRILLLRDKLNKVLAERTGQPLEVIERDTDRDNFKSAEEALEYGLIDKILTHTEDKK
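Buffer: 100 mM Tris/HCl pH8, 100 mM KCl, 0.05% low protease BSA, 2.5% glycerol, 0.01% Tween-20. ClpP 10 microg/mL final; 20 min RT; delta FRET normalized to ADEP and DMSO controls.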
PTAP TSG101 blk = blocks PTAP/TSG101 interaction to inhibit HIV-1 budding; 340,000 tested, under 10 active; Potency, µM (highest dose often 115 µM), without a hit: at the highest dose activity change, negative = inhibition, most hits filed as inhibitors; Fluorescence polarization, FITC-PTAP peptide / Tsg101 binding; active = well fitted inhibition curve with a large enough effect in the main read-out, with a control signal flat, not every such curve was filed as active; inconclusive = small, poorly fitted or top-dose-only effect, or effect the other way, or a change in a side signal; inactive = no such curve, though single readings can be large or run the other way; note: % of control where 0% means no effect
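Steps: Tsg101 binding domain dispensed (10 uM final), compounds pinned in DMSO, FITC-labeled PTAP-motif peptide added (50 nM final); after 20 min binding at room temperature, polarization measured.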
TDP1 block = TDP1 (human) enzyme inhibition; Potency, µM (highest dose often 130 µM), for inactives: at the highest dose activity change, negative = inhibition, hits mostly inhibitors; recombinant TDP1, AlphaScreen DNA substrate cleavage; hit rate 0.28% among 350,000; active = well fitted curve in the direction sought with a large enough effect; inconclusive = small, poorly fitted or top-dose-only effect, or another doubt; inactive = no such curve, though single readings can be large; an effect the other way counts as inactive or inconclusive; note: % is set by controls: 0 for no effect and ±100 for the full control effect; nearly all actives have a fitted effect of over 40% in size
Target sequence (Q9NUW8 whole entry, looked up): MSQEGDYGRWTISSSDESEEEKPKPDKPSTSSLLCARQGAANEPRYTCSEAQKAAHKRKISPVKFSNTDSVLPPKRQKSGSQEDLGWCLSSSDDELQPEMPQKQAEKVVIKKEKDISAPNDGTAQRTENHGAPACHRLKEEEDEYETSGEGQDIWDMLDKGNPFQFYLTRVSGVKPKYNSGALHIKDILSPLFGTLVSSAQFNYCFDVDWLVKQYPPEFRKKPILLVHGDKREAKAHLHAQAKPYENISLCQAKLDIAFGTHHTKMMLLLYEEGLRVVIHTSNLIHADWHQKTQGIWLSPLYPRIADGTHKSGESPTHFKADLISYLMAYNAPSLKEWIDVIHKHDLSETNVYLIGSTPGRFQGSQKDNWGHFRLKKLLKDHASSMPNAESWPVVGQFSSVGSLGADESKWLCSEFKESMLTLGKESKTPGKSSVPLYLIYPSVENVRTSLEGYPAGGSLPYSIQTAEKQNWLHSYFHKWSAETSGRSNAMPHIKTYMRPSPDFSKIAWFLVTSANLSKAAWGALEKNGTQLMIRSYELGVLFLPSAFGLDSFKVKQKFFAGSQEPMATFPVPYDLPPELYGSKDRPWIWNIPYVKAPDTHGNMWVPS
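Enzyme-compound mixtures sat 15 min at room temperature, followed by a 5 min reaction with 15 nM final substrate and 10 min with AlphaScreen beads. Recombinant human Tdp1 was used at 1 nM final.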
Rango dissoc inh = inhibition of RanGTP-driven Rango-importin beta dissociation | AID 540253 | O95149+P62826 | Potency, µM (top dose mostly 46.1 µM), without a hit: at the top dose activity change, negative = inhibition | hit rate 0.071% among 340,000 | Biochemical FRET Rango-importin beta, RanGTP-induced dissociation; note: % of control where 0% means no effect; nearly all actives have a fitted effect of over 45% in size
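Compounds preincubate 5 min with complex of recombinant Rango and importin beta in PBS with 1 mM DTT. Ran (0.6 uM) loaded with 2 mM GTP plus 0.2 uM RCC1 starts dissociation; FRET is recorded 45 min later.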
Rango complex inh = prevents formation of the Rango-importin beta complex | Q14974 | Rango CFP/YFP FRET sensor + importin beta, 45 min | Potency, µM (titrated, usually from 92.2 µM), for inactives: at the top dose inhibition of complex formation | hit rate 0.031% among 340,000 | AID 540263;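 note: 0% = DMSO wells and 100% = buffer wells lacking importin beta; nearly all actives have a fitted effect of over 15% in size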
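FRET biosensor Rango (snurportin 1 IBB between N-terminal EYFP and C-terminal Cerulean), 50 nM in PBS/1 mM DTT/0.02% Tween-20/0.1% BSA, preincubated 5 min RT with compound; 0.125 microM importin beta added, 45 min RT, CFP/YFP FRET ratio read.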
Starred values were filed as active, the others as inactive; ? = inconclusive; . = not tested or not shown; ! = a repeat was not active; [ ] = dose if it differs, or a comment. Unless noted, calls come from the whole dose curve. Potency is the fitted concentration of half-maximal effect.

SMILES	ALOX12 inh	ClpP mod	PTAP TSG101 blk	TDP1 block	Rango dissoc inh	Rango complex inh
CCCCCC(=O)N1CCN(CCN=CC2=C(O)CC(c3ccco3)CC2=O)CC1 (stereo unspecified)	-24.3%	0.8%	-8.4%	4.9%	-3.3%	0.6%
COc1cc(/C=C(\C#N)C(=O)Nc2cccc(C(=O)O)c2)ccc1OCc1ccc(F)cc1	-10.0%	.	-4.5%	56.2µM*	0.3%	-1.4%
O=C1C(c2ccccc2)=S=C2C=Cc3ccccc3N12	22.4µM*	.	.	.	.	.
CC(=O)c1ccccc1NC(=O)Cc1ccc(C)c(C)c1	-45.2%	.	.	.	.	.
COc1ccc(N2C(=O)CS(=O)C(c3ccccc3)C2=O)cc1 (stereo unspecified)	?	.	0.2%	2.7%	-0.4%	-2.5%
CC[C@H]1CN(C(=O)C(C)(C)C)CC[C@H]1CC(=O)N(CC)C(=O)NCCCN(C)C	-2.0%[176 µM]	.	.	.	.	.
COc1ccc(CNC(=O)C2Cn3cccc3C(=O)N2)cc1OC (stereo unspecified)	35.4%	.	.	.	.	.
COc1cccc(CNC(=O)CCc2cc3ccc(C)cc3[nH]c2=O)c1OC	20.7%	.	.	.	.	.
O=C(CN1C(=O)S/C(=C/C=C/c2ccccc2)C1=O)Nc1ccc(C(=O)O)cc1	-10.6%	.	-2.0%	-9.8%	-13.3%	-0.5%
CCc1ccc(-c2cc(C(=O)NCc3ccco3)c3ccccc3n2)cc1	14.1µM*	.	.	.	.	.
CCc1ccc(S(=O)(=O)c2cn(CC)c3cc(N4CCCCC4)c(F)cc3c2=O)cc1	4.6%	25.1µM*	.	3.7%	.	.
CC1(C)CC(=O)C2=C(C1)N1CCc3cc4c(cc3C1=CC2c1ccc(F)cc1)OCCCO4 (stereo unspecified)	25.1µM*	.	.	.	.	.
Cc1ccc(F)c(Nc2ncnc3c2oc2ccccc23)c1	4.47µM*	.	.	.	.	.
Nc1[nH]c(=S)[nH]c(=O)c1-c1ccccc1	7.08µM*	-3.8%	-4.6%	1.1%	0.1%	-0.6%
O=C1CCCC/C1=C\Nc1ccccc1C(=O)O	-6.6%	31.6µM*	1.0%	3.1%	-4.1%	-3.5%
CN1CCc2c(sc(/N=C/c3ccco3)c2C(N)=O)C1	119.0%	6.6%	-14.5%	1.0%	?	?
CCn1cc(C(=O)O)c(=O)c2cc(F)c(N3CCN(C(=S)NC(=O)c4ccc(OC)cc4)CC3)cc21	-0.4%	3.8%	-3.1%	79.4µM*	-13.3%	0.8%
CCCCNC(=O)c1cc2c(=O)n3cccc(C)c3nc2n(CCN2CCOCC2)c1=N	127.0%	12.6µM*	-4.0%	6.8%	?	?
N#C/C(=C\c1ccc(OCc2ccc(Br)cc2)cc1)C(=O)Nc1cccc(C(=O)O)c1	-18.9%	-0.2%	-2.6%	22.4µM*	-9.1%	-1.8%
O=C(Nc1cccnc1)Nc1ccc(Cl)cc1Cl	25.1µM*	0.8%	-5.9%	-4.3%	6.0%	2.6%
CC(=O)Nc1ccc(S(=O)(=O)c2ccc(N)cc2)cc1	-7.4%	-0.4%	-4.0%	-4.8%	-3.1%	-3.2%
CCCCN(C(=O)C1CC(=O)N(Cc2ccc(C)cc2)C1)c1c(N)n(CCCC)c(=O)[nH]c1=O (stereo unspecified)	-26.6%	22.4µM*	-3.2%	3.9%	-5.7%	1.7%
N#C/C(=C\c1ccc(OCc2ccc(F)cc2)cc1)C(=O)Nc1cccc(C(=O)O)c1	-23.3%	1.7%	-7.0%	44.7µM*	-4.0%	-1.7%
O=C(Sc1ccc(Cl)cc1)c1ccccn1	2.82µM*	.	0.6%	.	10.4%	-0.1%
CCC(=O)Nc1cccc2c1C(=O)N(C)C2=O	-8.4%	25.1µM*	1.4%	-5.0%	-3.8%	-0.6%
SMILES	ALOX12 inh	ClpP mod	PTAP TSG101 blk	TDP1 block	Rango dissoc inh	Rango complex inh
N#Cc1c(N)nc2c(c1-c1ccccc1Cl)CCCC2	-2.1%	.	.	.	.	.
Cc1cc(=O)oc2cc(OCC(=O)NCCc3ccc(S(N)(=O)=O)cc3)ccc12	-1.0%	.	.	.	.	.
O=C1[O][Bi][O]c2ccccc21	.	.	.	35.5µM*	.	.
C[N+]1(CC(=O)OCCCC2CCCCC2)CCOCC1	11.2µM*	.	.	.	.	.
O=C1NC2(CCN(Cc3cccc4ccccc34)C2)Oc2ccccc21 (stereo unspecified)	5.8%	.	.	.	.	.
Cc1ccc(COc2c(Cl)cc(/C=C(/C#N)c3nc4ccc(C)cc4[nH]3)cc2Cl)cc1	31.2%	.	.	.	.	.
CC(C)Cn1c(-c2csc(C(C)C)c2)n[nH]c1=S	39.8µM*	.	2.8%	2.7%	23.0%	5.2%
COc1ccc(C(=O)Nc2ccc(N(C)Cc3ccccc3)c(C(=O)O)c2)cc1	?	0.4%	.	-10.3%	.	.
COc1ccc(NC(=O)c2ccc3c(SCC(=O)O)c4c(nc3c2)CCCC4)cc1Cl	0.0%	.	.	1.8%	.	.
N#Cc1c(N)oc(-c2ccco2)c1-c1ccco1	?	25.1µM*	-0.8%	?	-20.8%	?
CN(C1CCOCC1)C1CCN(C(=O)c2cccc(Cl)c2)CC1	41.1%	.	.	.	.	.
Cc1ccc(C)c2[nH]c(=O)c(C(c3nnnn3CCc3ccccc3)N3CCOCC3)cc12 (stereo unspecified)	11.5%	28.2µM*	-0.5%	1.0%	-10.2%	-3.4%
COc1ccc2[nH]c(C)c(C(=O)CN3CC(C)OC(C)C3)c2c1 (stereo unspecified)	12.9%	-0.5%	-1.6%	2.0%	2.1%	0.4%
CN1C(=O)c2ccccc2N(C)C1c1ccc2c(c1)OCO2 (stereo unspecified)	-11.3%	25.1µM*	-2.4%	4.2%	1.3%	?
CN(C)N1C(=O)CC(c2ccc(F)cc2)C2=C1CC(C)(C)CC2=O (stereo unspecified)	43.4%	.	.	.	.	.
Cc1nn(-c2nc3c(c(=O)n(CC(=O)C(C)(C)C)c(=O)n3C)n2C(C)C)c(C)c1C	2.0%	.	.	.	.	.
O=C(CCN1CCN(C(c2ccccc2)c2ccccc2)CC1)N/N=C/c1ccc(O)cc1O	?	-4.2%	-1.4%	10.5%	-7.3%	5.8%
CC1(C)CC2CC(C)(CN2C(=O)COC(=O)CNC(=O)c2ccc(Cl)c(Cl)c2)C1 (stereo unspecified)	-4.7%	25.1µM*	-4.4%	0.0%	0.3%	-0.3%
CN(C)c1ccc(CN2CCn3c(nn(-c4ccc(F)cc4F)c3=O)C2)cc1	1.2%	.	.	.	.	.
O=C(NCCOc1ccccc1)C1=CC=CN2CCS(=O)(=O)N=C12	-3.5%	31.6µM*	1.7%	-2.5%	5.1%	-0.9%
COCCNS(=O)(=O)c1ccc(C2CNC(=O)C2)cc1 (stereo unspecified)	255.5%	0.9%	-1.4%	1.2%	-10.4%	-3.7%
O=C(CCc1ccco1)N(Cc1cccs1)C1CC1	-30.8%	.	.	.	.	.
CC(C)(C)c1cc(NCCCn2ccnc2)n2ncc(-c3ccc(Cl)cc3)c2n1	-13.0%	14.1µM*	-5.6%	10.5%	4.1%	3.9%
N#Cc1c(N)oc(-c2ccccc2)c1-c1ccccc1	?	-7.1%	-5.5%	5.0%	2.1%	-2.8%
O=C(Nc1ccn(Cc2ccc(Cl)cc2)n1)c1ccc2c(c1)OCO2	-21.2%	-0.5%	-10.4%	0.0%	-13.5%	-2.1%
Cc1nc(COc2ccc(C(=O)N3CCc4ccccc43)cc2)no1	40.3%	.	.	.	.	.
c1cncc(-c2ccc3ncnc(NCc4cccs4)c3c2)c1	-7.5%	.	-3.8%	3.6%	-11.3%	2.6%
O=C(N/N=C/c1cccc(Br)c1)c1cccs1	11.3%	.	.	.	.	.
